The record followed here is PubChem BioAssay (NCATS).

SMILES strings stand for the structures. Records with an inconclusive call do not appear. Entries that show only a call come without a potency. Calls of active or inactive are those of the source. Calls come from the whole dose curve; as a rule, active = well fitted inhibition curve with a large enough effect; inconclusive = small, poorly fitted or top-dose-only effect; inactive = no such curve, though single readings can be large or run the other way. Where a SMILES comes first, the peptide text is derived from it. [ ]: non-standard residue; d: D form. pGlu = O=C1CC[C@@H](C(=O)O)N1; Thz = O=C(O)[C@@H]1CSCN1
Potency is the fitted concentration of half-maximal effect.

This experiment in a line: P-glycoprotein substrates identified in KB-3-1 adenocarcinoma cell line, qHTS therapeutic library screen (AID 1346986). Note: nearly all actives have a fitted effect of over 60% in size.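 Note: potency is for cytotoxicity meaning loss of cell viability.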 The note with it: KB-3-1 parental cells viability, CellTiter-Glo, 72 h; series mostly up to 44.5 µM. As for the experimental part: The ATP-binding cassette transporters P-glycoprotein (P-gp) is known to limit brain penetration of many chemotherapy drugs. […] We used the CellTiter-Glo viability assay to test library compounds against the parental KB-3-1 human cervical adenocarcinoma cell line and the colchicine-selected sub-line KB-8-5-11 that over-expresses P-gp. KB-8-5-11 cells were also tested in the presence of a P-gp inhibitor (tariquidar) to assess reversability of transporter-mediated resistance. Of the tested compounds, a total of 90 P-gp substrates were identified including 55 newly identified P-gp substrates. Substrates were confirmed using an orthogonal killing assay against HEK-293 cells transfected with P-gp. As exemplars, we confirmed that AT7159 (cyclin-dependent kinase inhibitor); AT9283, (Janus kinase 2/3 inhibitor); ispinesib (kinesin spindle protein inhibitor); gedatolisib (PKI-587, phosphoinositide 3-kinase/mammalian target of rampamycin inhibitor); GSK-690693 (AKT inhibitor); and KW-2478 (heat shock protein 90 inhibitor) were substrates , and direct ATPase stimulation was assessed. ABCG2 was also found to confer high levels of resistance to AT9283, GSK-690693 and gedatolisib, while ispinesib, AT7519 and KW-2478 were weaker substrates.
The HeLa derivative cell line, KB-3-1, and its colchicine-selected, P-gp-overexpressing subline, KB-8-5-11 were maintained in DMEM with 10% FCS and Pen/Strep with glutamine at 37 degree C in 5% CO2. For KB-8-5-11 cells, colchicine was added to the medium at a concentration of 100 ng/mL. HEK-293 cells transfected with empty vector (pcDNA) or vector containing human ABCB1 (MDR-19) or ABCG2 (R-5) have been described previously (Robey, Lin, Qiu, Chan & Bates, 2011) and were maintained in EMEM supplemented with 10% FCS, Pen/Strep and glutamine with 2 mg/ml G418 to select for the expression of the transporter. Cultures were confirmed to be free of mycoplasma infection using the MycoAlert Mycoplasma Detection Kit (Lonza, Walkersville, MD). For the screen, assay medium was identical to culture medium except for KB-8-5-11 where colchicine was excluded from the medium.
All cell lines were plated into 1536-well plates at 500 cells/well in 5 uL media. Compounds were then pinned in dose-response using a 1536-head pin tool (Kalypsis, San Diego, CA) and plates were incubated at 37 degree C in 5% CO2 for an additional 72 h. CellTiter-Glo reagent (Promega) was dispensed into the wells, incubated for 5 min and luminescence was read on a ViewLux instrument (Perkin-Elmer). Cytotoxic compounds were defined as those that yielded a curve class of -1.1, -1.2, -2.1, -2.2, -2.3, or -2.4, a maximum response of >50% and an AC50 of < 10 uM. Cherry-picked hits from screening analysis were tested with both the KB pair of cell lines, and the pcDNA (empty vector control) and MDR-19 (P-gp overexpressing) pair were tested, in the absence and presence of tariquidar.
(In qHTS, concentration-response curves come from the screen itself.)
`CC1(C)[C@@H](O)CC[C@]2(C)[C@H]3C(=O)C=C4[C@@H]5C[C@@](C)(C(=O)O)CC[C@]5(C)CC[C@@]4(C)[C@]3(C)CC[C@@H]12`: the Potency entry was “inactive”.
The same measure, in the same setting: the result for `CCNc1nc2c(ncn2[C@H]2C[C@H](O)[C@@H](CO)O2)c(=O)[nH]1` reads “inactive”; that for `C[C@H](O)[C@H](O)[C@H]1CNc2nc(N)[nH]c(=O)c2N1`, “inactive”; that for `COC(=O)[C@H]1[C@H]2C[C@@H]3c4[nH]c5cc(OC)ccc5c4CCN3C[C@H]2C[C@@H](OC(=O)/C=C/c2cc(OC)c(OC)c(OC)c2)[C@@H]1OC`, “inactive”.
Still for that read-out and setting: the result for `Nc1ncnc2c1c(I)cn2[C@@H]1C[C@H](N)[C@@H](O)[C@H]1O` reads 14.6 µM (active).
As for `O=C(O)Cc1cccc(-c2cc(CCCCCCc3ccc(O[C@H]4O[C@H](CO)[C@@H](O)[C@H](O)[C@@H]4O)c(-c4cccc(CC(=O)O)c4)c3)ccc2O[C@H]2O[C@H](CO)[C@@H](O)[C@H](O)[C@@H]2O)c1`, the outcome is “inactive [at 0.354 µM]”.
With `CC1(C)S[C@@H]2[C@H](NC(=O)[C@H](NC(=O)N3CCN(S(C)(=O)=O)C3=O)c3ccccc3)C(=O)N2[C@H]1C(=O)O`, the Potency result was “inactive”.
As to `CC(=O)O[C@H]1C[C@@]2(C)[C@@H](C[C@@H](O)[C@H]3[C@@]4(C)CC[C@@H](O)[C@@H](C)[C@@H]4CC[C@@]32C)/C1=C(\CCC=C(C)C)C(=O)O`, the Potency result was “inactive”.
Same read-out and setting: to `O=C(O)CC1CC(c2ccccc2)=NO1` (configuration not stated) belongs “inactive”.
The same measure, in the same setting: the result for `COc1cc(CNC(=O)CCCC/C=C/C(C)C)ccc1O` reads “inactive”; that for `CC(=O)c1ccc(OCC(=O)N2CCCCC2)cc1`, “inactive”; that for `CC(=O)SCC(CC(=O)c1ccc(C)cc1)C(=O)O` (configuration not stated), “inactive”.
The same measure, in the same setting: to `C/C(=N\O)c1ccc(OCC(=O)N2CCCCC2)cc1` belongs “inactive”; to `N#C/C(=C\c1ccc(O)c(O)c1)C(=O)NCCCc1ccccc1`, “inactive”.
Take `O=[N+]([O-])c1ccc(CNc2nc(NCc3cccc(C(F)(F)F)c3)nc3nc[nH]c23)cc1`: the Potency entry was “inactive”.
On to `Oc1cc(O)cc(/C=C/c2ccc(O)c(O)c2)c1`, for which the Potency result is “inactive”.
Take `CN1[C@@H]2CC[C@H]1CC(OC(c1ccccc1)c1ccccc1)C2` (some centres not stated): the Potency result was “inactive”.
The same measure, in the same setting: the result for `Cc1onc(-c2c(F)cccc2Cl)c1C(=O)N[C@@H]1C(=O)N2[C@@H]1SC(C)(C)[C@@H]2C(=O)O` reads “inactive”; that for `N#C/C(=C\c1ccc(O)c(O)c1)C(=O)NCc1ccccc1`, “inactive”.
On the same count and under the same terms, to `O=C1CC[C@@H](C(=O)N2CSC[C@H]2C(=O)O)N1` ([pGlu]-[Thz]-OH) belongs “inactive”; to `CC1(C)[C@@H](O[C@H]2O[C@H](C(=O)O)[C@@H](O)[C@H](O)[C@H]2O[C@@H]2O[C@H](C(=O)O)[C@@H](O)[C@H](O)[C@H]2O)CC[C@]2(C)[C@H]3C(=O)C=C4[C@@H]5C[C@@](C)(C(=O)O)CC[C@]5(C)CC[C@@]4(C)[C@]3(C)CC[C@@H]12`, “inactive”; to `COc1cc(/C=C/C(=O)N2CCN(CC(=O)N3CCCC3)CC2)cc(OC)c1OC`, “inactive”.
